# uPA surface inh – qHTS for Inhibitors of Cell Surface uPA Generation | cell surface uPA generation assay, qHTS | AID 540303, 2011 | Potency, µM (top dose mostly 38.3 µM), for inactives: at the highest dose activity change, negative = inhibition, actives largely listed as inhibitors | 0.31% of 330,000 active; active = well fitted inhibition curve with a large enough effect; inconclusive = small, poorly fitted or top-dose-only effect; inactive = no such curve, though single readings can be large or run the other way; tested in mouse RAW 264.7 cells; also: potency is read from the fitted curve at half-maximal effect; nearly all actives have a fitted effect of over 55% in size
# DT40 TDP1 CPT – qHTS for Inhibitors of human tyrosyl-DNA phosphodiesterase 1 (TDP1): qHTS in cells in presence of CPT; chicken DT40 Tdp1-/-;hTDP1 cells + 20 nM CPT, ATP luminescence, 48 h; Potency, µM (highest dose often 46.2 µM), for inactives: top-dose activity change, negative = growth inhibition, hits mostly inhibitors; 12% of 420,000 active; also: potency is read from the fitted curve at half-maximal effect; nearly all actives have a fitted effect of over 55% in size
#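 Chicken DT40 Tdp1-/- cells stably complemented with human TDP1 were seeded at 400 cells/well in medium containing 20 nM camptothecin, exposed to pin-transferred compounds, and grown at 37 °C for at least 48 hr. Viability was read as ATP luminescence.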
# HT1080NT lethal – qHTS for induction of synthetic lethality in tumor cells producing 2HG: qHTS for the HT-1080-NT fibrosarcoma cell line. AID 686970, 2013. 1.6% of 360,000 active. HT-1080-NT fibrosarcoma viability, CellTiter-Glo ATP luminescence, 48 h. Potency, µM (series often up to 46.1 µM), inactives show top-dose activity, negative = less viability, actives largely listed as cytotoxic;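 also: NT is the 2HG producing partner of a matched IDH1 knockdown line; potency is read from the fitted curve at half-maximal effect; 0% = DMSO-treated cells and -100% = media-only wells without cells; nearly all actives have a fitted effect of over 55% in size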
#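 HT-1080-NT; 750 cells/well; 5% FBS RPMI; 48 h compound, 37 degrees C; CellTiter-Glo luminescence; curve fitting and curve-class assignment.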
# HT1080 IDH1KD tx – qHTS for induction of synthetic lethality in tumor cells producing 2HG: qHTS for the HT-1080-IDH1KD cell line; HT-1080 IDH1 knockdown viability, ATP luminescence, 48 h; Potency, µM (top dose mostly 46.1 µM), for inactives: at the top dose activity, negative = toxicity, most hits filed as cytotoxic; 2% of 360,000 active;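 also: potency is read from the fitted curve at half-maximal effect; 0% = DMSO wells and -100% = cell-free medium wells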
#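 Using the IDH1-knockdown HT-1080 line run in the same batch and compound series as the NT line, viability after 48 h at 37 °C was determined by CellTiter-Glo luminescence and expressed as % activity.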
# IL-1B inflam inh – qHTS for Inhibitors of Inflammasome Signaling: IL-1-beta AlphaLISA Primary Screen; THP-1 LPS/ATP IL-1B secretion, AlphaLISA, 16 h; hits give low values; activity change, % at 57.5 µM; 4.7% of 360,000 active; AID 743279, 2014; in the data active = activity change below about -50%; inconclusive = mostly about -30% to -49%
#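 THP-1 cells pretreated 1 hr with compounds (up to 57.5 uM final), then stimulated with LPS (250 ng/mL final) plus ATP (1.25 mM final); secreted IL-1B measured by AlphaLISA after 16 hr, decreased signal indicating inhibition.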
# DT40 TDP1 no CPT – qHTS for Inhibitors of human tyrosyl-DNA phosphodiesterase 1 (TDP1): qHTS in cells in absence of CPT; DT40 Tdp1-/- hTDP1 cells, no CPT, ATP luminescence, 48 h; Potency, µM (highest dose often 46.2 µM), for the others: at the top dose activity change, negative = growth inhibition, most hits filed as inhibitors; 15% of 420,000 active; also: potency is read from the fitted curve at half-maximal effect; nearly all actives have a fitted effect of over 55% in size
#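 Growth of hTDP1-complemented DT40 Tdp1-knockout cells is measured by ATP luminescence after at least 48 hr compound exposure at 37 °C, with DMSO substituting for the 20 nM CPT used in the parallel screen.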
# Starred values were filed as active, the others as inactive; ? = inconclusive; . = no result shown; [ ] = dose if it differs, or a comment. Most compounds without a hit are left out; they make up all but 19% or so of the library. Unless noted, calls follow the shape of the dose curve; as a rule, active = well fitted curve in the direction sought with a large enough effect; inconclusive = small, poorly fitted or top-dose-only effect, or another doubt; inactive = no such curve, though single readings can be large; an effect the other way counts as inactive or inconclusive. Unless noted, % is scaled to controls: 0 for no effect and ±100 for the full control effect.
SMILES,uPA surface inh,DT40 TDP1 CPT,HT1080NT lethal,HT1080 IDH1KD tx,IL-1B inflam inh,DT40 TDP1 no CPT
COc1cc2c3c(c1)C(C)CC(C)(C)N3C(=O)C2=O (configuration not stated),-9.3%,2.59µM*,-5.2%,-3.2%,-4.0,5.17µM*
CCOC(=O)c1ccc(-n2c(=S)sc3c(=O)[nH]c(C)nc32)cc1,.,?,2.2%,-4.0%,35.4,16.4µM*
Cc1cc2c(ccc3[nH]onc32)n1,3.0%,-24.7%,-12.6%,-4.4%,-60.2*,?
CCOC(=O)C1CCCN(C(=O)c2cc3nc(-c4cccc(OC)c4)cc(C(F)(F)F)n3n2)C1 (configuration not stated),-19.0%,?,6.5%,7.2%,-14.5,?
COc1ccc(-c2noc(CNC(=O)COc3cccc(C)c3C)n2)cc1,.,?,.,.,.,20.6µM*
COC(C[C@H]1O[C@@H]1[C@H](O)COCc1ccccc1)OC,16.0%,2.4%,2.4%,-3.4%,23.2,-9.3%
CN(Cc1ccccc1)C(=O)CN1CCN(S(=O)(=O)c2ccc(Cl)c(Cl)c2)CC1,15.2%,?,3.7%[9.24 µM],-1.6%,-54.1*,18.4µM*
Cc1noc(C)c1S(=O)(=O)Nc1ccc2c(c1)C(=O)N([C@@H](C)CO)C[C@@H](C)[C@@H](CN(C)CC1CCCCC1)OCCCC[C@@H](C)O2,.,23.1µM*,-20.6%,-28.9%,?,14.6µM*
CCOc1ccc(OCCCC(=O)NCCc2ccc(OC)cc2)cc1,0.4%,8.3%,25.2%,3.2%,34.4,-1.3%
C#CCOCCOCCOCCNc1nc(N2CCN(C(=O)CCCCCCCCCCNC(=O)[C@@H]([C@H](C)O)n3cc(C)nn3)CC2)nc(N2CCN(C(=O)CCCCCCCCCCNC(=O)[C@@H]([C@H](C)O)n3cc(C)nn3)CC2)n1,-24.0%,?,-27.4%,20.6µM*,-18.3,23.1µM*
COc1cc(NC(=O)c2cccc(C)c2)c(OC)cc1NC(=O)CN1CCCCC1,6.7%,?,-1.5%,-10.8%,-62.2*,16.4µM*
Cc1cccc(CN2CCC(Oc3ccc(C(=O)N4CCCC4)cc3)CC2)n1,6.2%,1.3%,3.9%,10.3%,2.3,-20.5%
NCCSc1nc2ccccc2s1,.,?,.,.,.,11.2µM*
Cc1ccc(-n2c3c(cc(-c4nc(-c5ccc(Cl)cc5)cs4)c2=O)C(=O)CC(C)(C)C3)cc1,.,-10.9%,.,.,.,-4.4%
CCOc1ccc(NC(=O)CSc2nnc3c(n2)[nH]c2ccc(S(=O)(=O)N(C)C)cc23)cc1,.,11.9%,-0.6%,-5.5%,.,?
Cc1cc(SCC(=O)NCCCN2CCCC2=O)nc2ccccc12,-25.1%,-3.8%,-1.2%,-6.0%,0.0,10.9%
O=C(Cn1nc(-c2ccccc2)ccc1=O)Nc1ccc(N2CCN(C(=O)c3cccs3)CC2)cc1,-10.3%,?,-7.2%,-10.8%,-57.2*,?
O=c1c(-c2ccc(F)c(F)c2)nc2cncnc2n1C1CC1,.,-1.7%,.,.,.,16.5%
CCOC(=O)N1CCC(NC(=O)c2ccc3c(c2)N=C(C)c2c(C)ccc(C)c2S3)CC1,?,2.06µM*,2.06µM*,2.31µM*,14.5,1.16µM*
ON/C=N/C(=S)Nc1ncc(C(F)(F)F)cc1Cl,3.6%,14.6µM*,8.9%,19.3%,17.4,11.6µM*
C[C@H]1[C@@H](Cc2cc(Cl)cc(Cl)c2)N(c2ccccc2)c2ccccc2CN1Cc1ccccc1,.,?,-21.0%,-12.3%,-1.2,-21.5%
O=C1c2ccccc2C(=O)N1c1ccc(S(=O)(=O)N2CCOCC2)cc1,.,-2.2%,.,.,.,3.4%
CC(C)N1C(=O)c2ccccc2NC(=O)C1C(=O)NCc1cccc(C(F)(F)F)c1 (configuration not stated),.,?,22.0%,22.7%,6.4,?
Cc1c(-c2ccccc2)nc2c(Cl)cccc2c1C(=O)OCC(=O)c1ccc(F)cc1,.,?,.,.,.,5.8µM*
O=C(/C=C/[C@H]1O[C@@H](n2ccc(=O)[nH]c2=O)[C@H](O)[C@@H]1O)NCCCc1ccccc1,.,-2.1%,17.2%,23.2%,-4.5,10.4%
SMILES,uPA surface inh,DT40 TDP1 CPT,HT1080NT lethal,HT1080 IDH1KD tx,IL-1B inflam inh,DT40 TDP1 no CPT
O=C(c1cccc(Cl)c1)N1CCCC(Cn2cc(C(=O)N3CCCC3)nn2)C1 (configuration not stated),.,5.4%[9.04 µM],.,.,.,-13.0%
Oc1ccc(-c2nc3ccc4ccccc4c3c3c2CCC3)cc1O,-4.2%,?,?,?,-54.5*,?
C/C(=N\NC(=S)Nc1ccccc1C)c1cc2ccccc2o1,6.3%,4.11µM*,-9.2%,-0.5%,4.3,5.17µM*
Cc1noc(C)c1C(=O)OCC(=O)c1cc(C)n(Cc2ccccc2Cl)c1C,-5.5%,20.6µM*,0.8%,-24.2%,23.9,14.6µM*
COc1ccc(-n2cc(-c3ccccc3)c3c(=O)[nH]cnc32)cc1,-17.2%,14.5%,-3.3%,-13.1%,-82.2*,-9.0%
CCOc1cc2[nH]c(=O)n(CCCC(=O)N3CCN(c4ccc(OC)cc4)CC3)c(=O)c2cc1OCC,.,?,.,.,.,20.6µM*
Cc1ccc(CSCCC(=O)N2CCN(c3cc(C)ccc3C)CC2)cc1,.,23.1µM*,.,.,.,13µM*
C/C=C(/C)C(=O)OC(C)(C)[C@@H]1Cc2c(ccc3ccc(=O)oc23)O1,1.1%,18.4µM*,6.5%,11.4%,6.1,?
CCOC(=O)c1ccc(N2CC(O)=C(c3nc4ccccc4c(=O)[nH]3)C2=N)cc1,5.5%,?,23.6%,5.5%,-7.5,10.3µM*
CC(C)c1ccc(NC(=O)CCNS(=O)(=O)c2ccc3c(c2)oc(=O)n3C)cc1,.,-27.9%,.,.,.,-26.8%
NS(=O)(=O)c1cc(C(=O)N=Nc2c(O)[nH]c3ccccc23)ccc1Cl,-3.7%,?,-28.8%,-1.3%,-25.2,18.4µM*

# High-throughput results as filed in PubChem.
